Experiment [1] concerns the target Retinoic acid receptor RXR-alpha (Homo sapiens) (UniProt P19793). In words: qHTS assay to identify small molecule agonists of the RXR signaling pathway (AID 1159527; calls by dose curve; further: nearly all actives have a fitted effect of over 35% in size). In outline:
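Agonist-mode beta-lactamase reporter assay: HEK 293T RXR-alpha-UAS-bla cells treated 16 hr at 37 C with compounds, 9-cis retinoic acid as positive control. LiveBLAzer FRET substrate, 405 nm excitation, 460/530 nm emission.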
For orientation: In qHTS, concentration-response curves come from the screen itself.

A short description of experiment [2]: qHTS assay to identify small molecule agonists of the RXR signaling pathway - cell viability counter screen (AID 1159529). Further: series mostly up to about 77 µM; nearly all actives have a fitted effect of over 50% in size. In outline: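 CellTiter-Glo luminescence gave viability in the wells also read for beta-lactamase. Cells (RXR-alpha-UAS-bla HEK 293T, 2% charcoal-stripped FBS medium) had 5 hr plating, then 16 hr compound exposure at 37 C; tetraoctyl ammonium bromide served as positive control.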

Experiment [3] can be described thus: qHTS assay to identify small molecule antagonists of the retinoic acid receptor (RAR) signaling pathway (AID 1159552; further: nearly all actives have a fitted effect of over 50% in size). A digest of the protocol: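 Luminescent RARE reporter read-out in C3RL4 cells: 6 hr co-treatment at 37 C of test compounds with retinol at 1 uM final. Cells plated overnight beforehand; luciferase reagent incubated 30 min at room temperature before reading.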

Experiment [4] is described as follows: qHTS assay to identify small molecule agonists of the retinoic acid receptor (RAR) signaling pathway (AID 1159553). In outline: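 Quantitative high-throughput format: the Tox21 10K library was tested on C3RL4 RARE-luciferase cells for 6 hr at 37 C and 5% CO2, with luminescence measured after a 30 min room-temperature reagent step.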
Experiment [5] can be described thus: qHTS assay to identify small molecule antagonists of the estrogen related receptor (ERR) signaling pathway from Tox21 library - cell viability counter screen (AID 1224834). Further: nearly all actives have a fitted effect of over 30% in size. In outline:
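Compounds in DMSO were pinned onto ERR cells that had been incubated for 6 h, and the plates were held at 37 C for 17.5 h. CellTiter-Fluor reagent was then added and fluorescence was measured after 30 min.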

Experiment [6] addresses Luciferin 4-monooxygenase (Photinus pyralis) (UniProt P08659). In words: qHTS assay to identify small molecule inhibitors of firefly luciferase (AID 1224835). Further: nearly all actives have a fitted effect of over 25% in size. Further: potency means the concentration at half of the fitted maximal effect. A digest of the protocol:
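Biochemical qHTS: compounds run as interplate titrations against purified firefly enzyme, with D-luciferin and ATP each at its KM concentration. Light output recorded by CCD imaging.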

Experiment [7] can be described thus: qHTS assay to identify small molecule antagonists of the constitutive androstane receptor (CAR) signaling pathway - cell viability counter screen (AID 1224837). Further: series mostly up to about 92 µM; nearly all actives have a fitted effect of over 45% in size. A digest of the protocol:
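Cells are seeded, rested 4 hr at 37 C/5% CO2, dosed with compound (15-point series) and 50 nM CITCO, incubated a further 23 hr, and then CellTiter-Fluor reagent is added before fluorescence is read. The line is HepG2 with stable hCAR and CYP2B6-2.2kb.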

The target in experiment [8] is Nuclear receptor subfamily 1 group I member 3 (Homo sapiens) (UniProt Q14994). In words: qHTS assay to identify small molecule antagonists of the constitutive androstane receptor (CAR) signaling pathway (AID 1224838).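 Further: HepG2 cells stably expressing hCAR with CYP2B6 luciferase reporter stimulated by CITCO; nearly all actives have a fitted effect of over 40% in size.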 In outline: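 Luminescence from a CYP2B6-2.2kb promoter reporter in hCAR-expressing HepG2 cells reflects CAR signaling. Cells received compounds at 15 concentrations and 50 nM CITCO (final), then incubated 24 h at 37 C/5% CO2.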
Sequence of Nuclear receptor subfamily 1 group I member 3 (Homo sapiens) (Q14994 whole entry, looked up): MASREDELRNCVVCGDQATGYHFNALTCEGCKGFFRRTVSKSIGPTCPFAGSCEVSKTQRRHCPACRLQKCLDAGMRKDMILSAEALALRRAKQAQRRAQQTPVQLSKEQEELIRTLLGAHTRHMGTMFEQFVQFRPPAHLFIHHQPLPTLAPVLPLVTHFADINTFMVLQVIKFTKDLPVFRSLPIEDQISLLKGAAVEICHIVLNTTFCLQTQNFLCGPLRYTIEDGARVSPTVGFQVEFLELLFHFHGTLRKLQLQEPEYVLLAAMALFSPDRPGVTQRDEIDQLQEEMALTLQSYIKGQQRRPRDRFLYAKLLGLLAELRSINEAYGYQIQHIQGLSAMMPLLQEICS

The target is the same in experiment [9]. As to the kind of experiment: qHTS assay to identify small molecule agonists of the constitutive androstane receptor (CAR) signaling pathway (AID 1224839).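 Further: HepG2 cells stably carrying human CAR and a CYP2B6 luciferase reporter; series mostly up to about 92 µM; nearly all actives have a fitted effect of over 15% in size.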 A digest of the protocol: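 Luminescent ONE-Glo read-out after 24 hr, 37 C exposure of double-stable HepG2-CYP2B6-hCAR reporter cells to a 15-point compound series, in the presence of 0.75 uM PK11195 (final).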

The nature of experiment [10]: qHTS assay to identify small molecule antagonists of the estrogen related receptor signaling pathway with the pleiotropic PPARgamma coactivator (PGC) from Tox21 10K library - cell viability counter screen (AID 1224840; active means well fitted cell-killing curve with a large enough effect in the repeat runs, not every such curve was filed as active; further: nearly all actives have a fitted effect of over 40% in size). In outline: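 Cell viability is measured by CellTiter-Fluor fluorescence in PGC/ERR cells that receive compounds after a 6-hour attachment period and are then incubated 17.5 hours at 37 C.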

The nature of experiment [11]: qHTS assay to identify small molecule agonists of the constitutive androstane receptor (CAR) signaling pathway - cell viability counter screen (AID 1224836). Further: series mostly up to about 92 µM; nearly all actives have a fitted effect of over 45% in size. A digest of the protocol:
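Cell viability multiplexed with the CAR agonist screen: CellTiter-Fluor fluorescence after 23 hr at 37 C. HepG2-CYP2B6-hCAR cells got compounds at 15 concentrations with PK11195 at 0.75 uM final.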

Experiment [12] is described as follows: qHTS assay to identify small molecule antagonists of the estrogen related receptor signaling pathway with the pleiotropic PPARgamma coactivator (PGC) from Tox21 10K library (AID 1224841; call rule not given here; further: series mostly up to about 92 µM; actives are mostly falling curves and most rising ones were filed inactive; nearly all actives have a fitted effect of over 50% in size). A digest of the protocol:
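Cells stably carrying the PGC/ERR reporter, seeded at 2,000 per well, received pin-transferred compounds 6 h post-plating. Exposure lasted 18 h at 37 C. Signal: One-Glo luminescence.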

Experiment [13] can be described thus: qHTS assay to identify small molecule agonists of the estrogen related receptor signaling pathway with the pleiotropic PPARgamma coactivator (PGC) from Tox21 10K library (AID 1224842). Further: nearly all actives have a fitted effect of over 15% in size. In outline:
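PGC/ERR reporter cell line, 2,000 cells per well, incubated 6 h at 37 C before 23 nL compound in DMSO was added. After 18 h at 37 C, One-Glo luminescence read following 30 min at room temperature.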

Experiment [14] can be described thus: qHTS assay to identify small molecule antagonists of the retinoid acid receptor (RAR) signaling pathway - cell viability counter screen (AID 1159551). Further: nearly all actives have a fitted effect of over 35% in size. In outline: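 ATP-based viability, C3RL4 cells, 6 h at 37 C with 1 uM final retinol co-added after compound; luminescence read 30 min post CellTiter-Glo, RT.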

Results filed as inconclusive are left out. Values without a mark were called inactive. Calls of active or inactive are those of the source. Unless noted, the call rests on the fitted dose curve; in most records, active means well fitted curve in the direction sought with a large enough effect in the repeat runs; inconclusive means weak or mixed curves; inactive means no such curve, though single readings can be large; an effect the other way counts as inactive or inconclusive.

Sequence of Luciferin 4-monooxygenase (Photinus pyralis) (P08659 whole entry, looked up): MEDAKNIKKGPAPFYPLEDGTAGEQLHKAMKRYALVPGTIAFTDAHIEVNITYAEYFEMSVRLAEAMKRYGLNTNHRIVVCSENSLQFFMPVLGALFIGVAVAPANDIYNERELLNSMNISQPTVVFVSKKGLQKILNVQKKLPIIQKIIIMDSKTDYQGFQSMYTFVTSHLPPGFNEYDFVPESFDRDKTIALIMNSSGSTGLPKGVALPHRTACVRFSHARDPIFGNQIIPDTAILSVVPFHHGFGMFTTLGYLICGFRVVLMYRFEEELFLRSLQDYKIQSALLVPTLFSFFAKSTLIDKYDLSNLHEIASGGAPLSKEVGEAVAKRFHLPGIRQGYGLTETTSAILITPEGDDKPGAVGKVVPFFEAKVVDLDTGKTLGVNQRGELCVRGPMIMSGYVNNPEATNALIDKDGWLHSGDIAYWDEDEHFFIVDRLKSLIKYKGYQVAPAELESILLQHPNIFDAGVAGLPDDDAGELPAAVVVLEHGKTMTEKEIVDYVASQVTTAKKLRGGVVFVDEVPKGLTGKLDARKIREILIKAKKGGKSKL
Sequence of Retinoic acid receptor RXR-alpha (Homo sapiens) (P19793 whole entry, looked up): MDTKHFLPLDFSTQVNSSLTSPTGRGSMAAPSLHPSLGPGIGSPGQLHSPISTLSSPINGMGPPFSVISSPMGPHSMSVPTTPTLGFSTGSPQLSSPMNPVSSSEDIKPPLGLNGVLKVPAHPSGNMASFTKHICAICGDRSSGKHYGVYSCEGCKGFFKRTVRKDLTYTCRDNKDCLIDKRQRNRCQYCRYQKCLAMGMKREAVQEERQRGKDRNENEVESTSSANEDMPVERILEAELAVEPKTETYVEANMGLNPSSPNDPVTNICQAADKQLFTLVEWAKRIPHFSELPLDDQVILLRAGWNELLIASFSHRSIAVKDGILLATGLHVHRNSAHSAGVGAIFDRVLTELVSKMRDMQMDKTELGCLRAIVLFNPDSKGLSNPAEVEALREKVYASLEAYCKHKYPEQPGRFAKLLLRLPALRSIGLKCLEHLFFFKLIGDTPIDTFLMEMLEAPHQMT

For the compound `NC(=O)c1ncn([C@@H]2O[C@H](CO)[C@@H](O)[C@H]2O)c1N`, the Potency entry in experiment [1], in [2], in experiment [3], in [4], in experiment [5] and in experiment [6] was “inactive” throughout. The Potency result in [8] and in [9] was “inactive” each time. Also, the compound was called inactive in [7] and in experiment [10].

As for `C1COCCO1`, the Potency entry in experiment [1], in experiment [2], in experiment [5], in experiment [6] and in experiment [12] was “inactive” throughout. In addition, the result in experiment [11], in [7] and in experiment [10] was inactive.

As to `Nc1ncnc2c1ncn2Cc1c(F)cccc1Cl`, the Potency entry in experiment [1], in experiment [2], in experiment [5], in experiment [6], in experiment [12] and in [13] was “inactive” each time. Moreover, the compound was called inactive in [11], in experiment [7] and in experiment [10].

Consider `CC1CCN(CCCC(=O)c2ccc(F)cc2)CC1`, for which the Potency result in experiment [1], in [2], in experiment [5], in experiment [8], in [9] and in experiment [12] was “inactive” in each case. Besides, the compound was classed as inactive in experiment [7] and in experiment [10].

Take `Cc1cc(C)c(NC(=O)CN(CC(=O)O)CC(=O)O)c(C)c1Br`: the Potency entry in experiment [1], in experiment [2], in experiment [5], in [6] and in [9] was “inactive” in each case. For the same compound, the outcome in experiment [11], in [7] and in experiment [10] was inactive.

Turning to `CSc1ccc(C=O)cc1`, the Potency result in experiment [1], in experiment [2], in [3], in experiment [5] and in experiment [6] was “inactive” each time. Also, the result in [11], in experiment [7] and in [10] was inactive.

Turning to `CC/C=C\C#N`, the Potency entry in experiment [1], in experiment [2], in [5], in experiment [6], in experiment [8] and in experiment [9] was “inactive” in each case. Further, the outcome in [11], in [7] and in experiment [10] was inactive.

Turning to `C[N+](C)(C)CC[N+]1(C)Cc2c(Cl)c(Cl)c(Cl)c(Cl)c2C1`, the Potency result in experiment [1], in experiment [2], in experiment [5] and in experiment [6] was “inactive” in each case. Further, the compound was called inactive in [11], in experiment [7] and in experiment [10].

In the case of `CCCCCOC(=O)Nc1nc(=O)n([C@@H]2O[C@H](C)[C@@H](O)[C@H]2O)cc1F`, the Potency result in experiment [1], in [2], in [5], in [6], in [8] and in [9] was “inactive” each time. The compound was classed as inactive in experiment [11], in experiment [7] and in experiment [10].

With `Cc1ccc(N)cc1[N+](=O)[O-]`, the Potency entry in [1], in [2], in experiment [6], in experiment [8] and in experiment [9] was “inactive” throughout. For the same compound, the call in experiment [7] and in [10] was inactive.

On to `CCCCCCCCCCCCI`, for which the Potency result in [1], in experiment [3], in experiment [4], in experiment [5], in experiment [8] and in [9] was “inactive” each time. For the same compound, the call in experiment [14], in experiment [11], in experiment [7] and in experiment [10] was inactive. Besides, the Potency in experiment [6] is 56.7 µM (active).

As for `Cc1ccc(Nc2ccc(O)c3c2C(=O)c2ccccc2C3=O)cc1`, the Potency result in experiment [1], in experiment [2], in experiment [5], in [6], in experiment [8] and in experiment [9] was “inactive” each time. For the same compound, the compound was called inactive in [7] and in experiment [10].

Consider `NC(N)=NS(=O)(=O)c1ccc(N)cc1`, for which the Potency result in experiment [1], in experiment [2], in [5] and in experiment [6] was “inactive” throughout. Moreover, the outcome in experiment [11], in [7] and in experiment [10] was inactive.

Consider `CCC(C)(C)C1CCC(OC)CC1` (centres undefined), for which the Potency entry in experiment [1], in [2], in experiment [5], in [6], in experiment [8] and in [9] was “inactive” in each case. The Potency entry in experiment [12] and in experiment [13] was “inactive” each time. Also, the result in experiment [11], in [7] and in experiment [10] was inactive.

In the case of `CC(C)COC(=O)c1ccccc1O`, the Potency result in experiment [1], in experiment [2], in experiment [5], in experiment [6], in experiment [8] and in [9] was “inactive” in each case. For the same compound, the outcome in experiment [11], in [7] and in experiment [10] was inactive.

Source of the values: PubChem BioAssay (Tox21).
